Bioassay records from PubChem BioAssay.
An excerpt weighted towards active compounds, which were near 3.4% of everything screened.
FBW7 activator = FBW7 E3 ligase activators, primary screen, biochemical, AlphaScreen, human | normalized activity (activation), % at 26.1 µM | AlphaScreen FBW7–phospho-cyclin E peptide binding, activator screen | AID 1259310, 2017 | 650,000 tested, 0.13% active; in the data active = normalized activity above about 1.9%;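 note: purified mutant Fbw7 with reduced substrate affinity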
GPR151 ag = activators of human GPR151, primary screen, cell-based, PathHunter beta-arrestin, luminescence; activation, % at 11.2 µM; PathHunter beta-arrestin GPR151 cells; 650,000 tested, 1% active; in the data active = activation above about 4.9%
TEAD-YAP inh = TEAD-YAP interaction inhibition, primary screen, TEAD-YAP interaction inhibitor project, luminescence, HEK-TIYL cells. TEAD-Gal4/YAP UAS-luciferase luminescence. inhibition, % at 9.12 µM. 640,000 tested, 1.4% active; in the data active = inhibition above about 32%
MITF inh = MITF inhibitors, primary screen, biochemical, AlphaScreen, human; 650,000 tested, 0.91% active; inhibition, % at 2.6 µM; AlphaScreen MITF homodimerization, bead proximity signal; AID 1259374, 2018; in the data active = inhibition above about 50%
Target sequence (O75030 whole entry, looked up): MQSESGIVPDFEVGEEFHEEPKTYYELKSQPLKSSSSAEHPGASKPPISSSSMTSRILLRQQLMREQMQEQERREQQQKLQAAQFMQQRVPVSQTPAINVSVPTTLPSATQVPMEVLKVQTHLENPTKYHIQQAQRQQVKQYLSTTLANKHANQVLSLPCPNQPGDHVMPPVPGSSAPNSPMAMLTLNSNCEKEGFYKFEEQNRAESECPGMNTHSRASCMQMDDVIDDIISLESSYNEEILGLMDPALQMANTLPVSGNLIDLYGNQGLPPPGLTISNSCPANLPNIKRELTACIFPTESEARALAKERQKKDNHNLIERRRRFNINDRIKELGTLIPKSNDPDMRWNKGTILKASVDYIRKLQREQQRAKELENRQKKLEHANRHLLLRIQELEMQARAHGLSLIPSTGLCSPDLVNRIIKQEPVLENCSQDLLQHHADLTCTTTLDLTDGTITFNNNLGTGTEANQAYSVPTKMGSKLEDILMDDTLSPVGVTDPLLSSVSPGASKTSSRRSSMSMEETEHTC
Each line names hits and unclear results; the compound was inactive in the other large screens; ! = not confirmed by another sample.

COC(=O)c1ccc(C)c(NS(=O)(=O)c2ccc(C)c([N+](=O)[O-])c2)c1	none
Cn1ccc(-c2ccccc2Nc2ccnc(Nc3ccc(N4CCOCC4)cc3)c2)n1	TEAD-YAP inh 47
Cc1ccc(CC(=O)NCc2ccc(F)cc2)cc1	TEAD-YAP inh 39
CC1(C)CC(OC(=O)CCC(=O)OC2CC(C)(C)NC(C)(C)C2)CC(C)(C)N1	none
CCc1ccc(C(=O)CC2(O)C(=O)Nc3ccc(Cl)cc32)cc1 (configuration not stated)	none
O=C(CSc1ccc2nnc(-c3ccncc3)n2n1)NCCc1ccccc1	FBW7 activator 2.0
O=C(Cc1ccc(-n2cccc2)cc1)NCc1ccc(F)cc1	TEAD-YAP inh 60
CC(=C/c1ccccc1)/C=N/n1c(-c2ccncc2)n[nH]c1=S	TEAD-YAP inh 38.7
COc1ccc(CNc2cc(C)nc(-c3ccccc3)n2)cc1	none
CCN1/C(=C/c2ccc3ccc(C)cc3[n+]2C)Sc2ccccc21	TEAD-YAP inh 90
O=C1Nc2ccccc2/C1=C\c1nc2ccccc2c(=O)n1-c1cccc([N+](=O)[O-])c1	TEAD-YAP inh 41
c1ccc(-c2ccc(-c3nc4ccccc4s3)cc2)cc1	TEAD-YAP inh 92
COc1cc(/C=C2\SC(=S)N(Cc3ccco3)C2=O)ccc1OCC(=O)O	none
Cc1ccc(Cn2c(=O)n(CC3CCC(C(=O)NCc4ccco4)CC3)c(=O)c3sccc32)cc1 (configuration not stated)	none
CCCN(CCO)Cc1ccc(Cl)cc1Cl	none
Cc1cc(CNC2CCN(c3cccc(NC(=O)C4CC4)c3)CC2)nn1C	none
COc1cc(C(=O)c2cc(Br)ccc2N)cc(OC)c1OC	TEAD-YAP inh 51
COc1ccc(Br)c(C(=O)OCc2ccc([N+](=O)[O-])cc2)c1	none
O=C(CC12CC3CC(C1)CC(CC(=O)Nc1nccs1)(C3)C2)Nc1nccs1	none
CCOC(=O)c1c(NC(=O)c2ccc(OC)cc2)sc2c1CC(C)CC2 (configuration not stated)	none
CCCCc1ccc(C(=O)Oc2ccc(-c3ccc(CCC)cn3)cc2)cc1	TEAD-YAP inh 69.7
O=C(c1cccc(F)c1F)N1CCCCC1	none
Cc1ccc(/C=N/NC(=O)CNc2cccc(C)c2)cc1	TEAD-YAP inh 38.5
CCCCN(CC)C(=O)c1ccc([N+](=O)[O-])cc1	none
Nc1c(C(=O)NCc2ccccc2)nnn1Cc1cccc(F)c1	none
c1ccc(Oc2ccc(-c3cncc(-c4ccc5[nH]ccc5c4)n3)cc2)cc1	none (no result: FBW7 activator, TEAD-YAP inh, MITF inh)
CN(C)S(=O)(=O)c1ccc(C(=O)Nc2ccc(-c3nc4ccccc4[nH]3)cc2)cc1	FBW7 activator 5.0
COc1ccc(-n2nc(C(=O)c3ccccc3)c(C(F)(F)F)cc2=O)cn1	TEAD-YAP inh 49
N#C/C(=C\c1ccc(O)cc1)c1nnc(N2CCOCC2)n1-c1ccccc1	none
COC(=O)c1ccc(-c2ccc(/C=C(\C#N)c3nc(N)c(C#N)c(N)c3C#N)o2)cc1	FBW7 activator 4.7
Clc1ccccc1CSc1nn2cnnc2s1	TEAD-YAP inh 55
Cc1ccc(/C=C2\SC(N3CCOCC3)=NC2=O)cc1	none
CC(C)(C)OC(=O)N1CCC(Nc2nccc(-c3ccc(S(C)(=O)=O)cc3)n2)CC1	none
Cc1ccc(C(=O)NC(=S)Nc2cc(-c3nc4ncccc4o3)ccc2Cl)cc1	none
Cc1ccc(S(=O)(=O)NCCSc2nncn2C)cc1	none
CN(c1cccc(NS(=O)(=O)c2ccc3ccccc3c2)c1)S(C)(=O)=O	none
CCOC(=O)c1cnc2c(OC)cccc2c1NCCCOC	none
Cc1ccc(C(=O)[C@@H]2[C@@H](c3ccccc3F)C(C#N)(C#N)[C@H]3C=Cc4ccccc4N23)cc1	none
O=c1c(CN2CCN(Cc3ccccc3)CC2)coc2ccccc12	TEAD-YAP inh 67
c1ccc(Nc2ncn(-c3ccnc(Nc4ccc(N5CCOCC5)cc4)c3)n2)cc1	TEAD-YAP inh 37
C=CCn1c2ccccc2n2cc(-c3ccccc3)nc12	none
COc1ccccc1C(C)NCC(=O)Nc1cc(C)on1 (configuration not stated)	none
COc1cc(OC)cc(C(=O)OC2CCCCC2=O)c1 (configuration not stated)	none
CCCNc1ccnc2c(-c3cccc(N(C)C)c3)cnn12	TEAD-YAP inh 32
C/C=C/C(=O)Oc1ccccc1/C=C1/N=C(c2ccc(Cl)cc2)OC1=O	TEAD-YAP inh 36.4
Cc1[nH]ccc2c1[nH]c1cc(=O)ccc12	TEAD-YAP inh 37!
C=CCn1c(C)cc(C(=O)CSc2nc3ccccc3[nH]2)c1C	TEAD-YAP inh 53
Cn1c(-c2cc3ccccc3cc2O)n[nH]c1=S	none
CCc1cccc(C)c1NC(=O)c1cc2ccccc2oc1=O	none
Cc1[nH]c2ccc(F)cc2c1CCNS(=O)(=O)c1cc([N+](=O)[O-])ccc1Cl	TEAD-YAP inh 61
CC(C)c1ccc(/C=C2\C(=O)ON=C2c2ccccc2)cc1	MITF inh 57.1
Cc1ccccc1C(=O)Nc1sc2c(c1C(=O)N1CCN(Cc3ccccc3)CC1)CCCC2	none
Cc1ccc(NC(=O)c2sc3nc4c(cc3c2N)C(=O)CCC4)cc1C	TEAD-YAP inh 65
Nc1ncnc(N/N=C/c2cccc(Br)c2)c1[N+](=O)[O-]	TEAD-YAP inh 36
CC1CCN(c2nc(-c3ccc(C(C)(C)C)cc3)nc3ccccc23)CC1	TEAD-YAP inh 49
CCN1/C(=C/c2ccc3ccccc3[n+]2CC)Sc2cc(NC(C)=O)ccc21	none
CC1=C(C(=O)Nc2ccccc2C)C(c2cccs2)C2=C(CCCC2=O)N1 (configuration not stated)	none
Cc1ccc(Nc2ccc(NC(=O)Cc3ccccc3)cc2)nn1	none
Cc1cccc(C(=O)Nc2sc3c(c2C(N)=O)CCCC3)c1	TEAD-YAP inh 52
COc1cccc(/C=N/NC(=O)C2COc3ccccc3O2)c1O (configuration not stated)	MITF inh 68.8
CCOC(=O)c1ccccc1NC(=O)CSc1nnc(Cc2ccc(OC)cc2)o1	none
Cc1nc2ccc(NC(=O)c3ccc(S(=O)(=O)N(C)C)cc3)cc2c(=O)n1-c1ccc(Cl)cc1	TEAD-YAP inh 37.6
Cc1cccc(NC(c2ccc3c(c2)OCO3)c2ccc3cccnc3c2O)n1 (configuration not stated)	TEAD-YAP inh 80.4
O=c1[nH]c(C2CC2)nc2cc(-c3cnn(-c4ccc(Cl)cc4)c3)ccc12	TEAD-YAP inh 60
CCC(C)NS(=O)(=O)c1ccc(Cc2ccc(S(=O)(=O)NC(C)CC)cc2)cc1 (configuration not stated)	TEAD-YAP inh 34
COc1ccc(S(=O)(=O)NCC(c2ccc3c(c2)CCCN3C)N2CCN(C)CC2)cc1 (configuration not stated)	none
COc1ccc(C(=O)c2ccc(Br)c([N+](=O)[O-])c2)cc1C	TEAD-YAP inh 65
COc1cccc(C2C=C(c3cccc(Br)c3)Nc3ncnn32)c1 (configuration not stated)	TEAD-YAP inh 39.0
COc1cccc(C(=O)N[C@H]2C[C@H]3C(=O)N[C@H](CO)C(=O)N3C2)c1	none
COc1ccccc1NC(=O)CCc1c(C)nc2nc(CN)nn2c1C	none
Cc1ccc(CN(C(=O)c2ccccc2[N+](=O)[O-])C2CCS(=O)(=O)C2)o1 (configuration not stated)	none
CC(=O)C(=Cc1ccc(-c2ccc(Br)cc2)o1)C(C)=O	none
CC(=O)NC(C)CCc1ccc(-c2csc(N)n2)cc1 (configuration not stated)	TEAD-YAP inh 36
